Results reported in PubChem BioAssay (EPA / NIEHS).
Results filed as inconclusive are left out. The source made the active and inactive calls. Rule for the calls, unless noted: active = hit-call score of the fitted dose curve at least 0.9, where 1 is the maximum; inactive = score below 0.9.

How the values were obtained:
[1] = ATG_PXRE_CIS: Attagene CIS-FACTORIAL HepG2 Assay for human Pregnane X Receptor Element (PXRE) (AID 2282957); conditions: HepG2 Attagene CIS-FACTORIAL PXRE reporter, mRNA; actives raise or lower the signal
In short: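 HepG2 cells transiently transfected with cis-element-driven multiplexed reporter units; after 24 h chemical exposure, reporter mRNA measured by RT-PCR, 6-FAM labelling, HpaI digestion and capillary electrophoresis. Bidirectional fitting relative to DMSO.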

[2] = ATG_PPRE_CIS: Attagene CIS-FACTORIAL HepG2 Assay for human Peroxisome Proliferator-activated Response Element (PPRE) (AID 2282958); conditions: HepG2 PPRE cis-element reporter, Attagene transcription factor profiling; actives raise or lower the signal
In short: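 PPRE activity in HepG2: transient cis-reporter transfection, 24 h compound incubation, reporter mRNA by RT-PCR and CE fluorescence; gain/loss fitted against DMSO.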

[3] = ATG_RORE_CIS: Attagene CIS-FACTORIAL HepG2 Assay for human RAR-related Orphan Receptor Element (RORE) (AID 2282959); conditions: HepG2 Attagene cis-factorial RORE reporter, mRNA; actives raise or lower the signal
In short: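 A 24-hour exposure of transfected HepG2 hepatoma cells precedes RNA isolation and reporter RT-PCR. Labeled products are digested with HpaI and resolved by capillary electrophoresis, with gain or loss of signal scored relative to DMSO.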

[4] = ATG_Sox_CIS: Attagene CIS-FACTORIAL HepG2 Assay for human SRY-box transcription factor (SOX) (AID 2282960); conditions: HepG2 Attagene cis-factorial SOX reporter, mRNA; actives raise or lower the signal
In short: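 HepG2, cis reporter units, 24 h exposure. Reporter mRNA: RT-PCR → FAM labelling → HpaI → CE fluorescence. Bidirectional fit vs DMSO.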

[5] = molecular target: Transcription factor Sp1 (Homo sapiens) (UniProt P08047); assay: ATG_Sp1_CIS: Attagene CIS-FACTORIAL HepG2 Assay for human Specificity Protein 1 (Sp1) (AID 2282961); conditions: HepG2 Sp1 cis-reporter transcription, actives raise or lower the signal
Sequence of Transcription factor Sp1 (Homo sapiens) (P08047 whole entry, looked up, the tested form may be a part): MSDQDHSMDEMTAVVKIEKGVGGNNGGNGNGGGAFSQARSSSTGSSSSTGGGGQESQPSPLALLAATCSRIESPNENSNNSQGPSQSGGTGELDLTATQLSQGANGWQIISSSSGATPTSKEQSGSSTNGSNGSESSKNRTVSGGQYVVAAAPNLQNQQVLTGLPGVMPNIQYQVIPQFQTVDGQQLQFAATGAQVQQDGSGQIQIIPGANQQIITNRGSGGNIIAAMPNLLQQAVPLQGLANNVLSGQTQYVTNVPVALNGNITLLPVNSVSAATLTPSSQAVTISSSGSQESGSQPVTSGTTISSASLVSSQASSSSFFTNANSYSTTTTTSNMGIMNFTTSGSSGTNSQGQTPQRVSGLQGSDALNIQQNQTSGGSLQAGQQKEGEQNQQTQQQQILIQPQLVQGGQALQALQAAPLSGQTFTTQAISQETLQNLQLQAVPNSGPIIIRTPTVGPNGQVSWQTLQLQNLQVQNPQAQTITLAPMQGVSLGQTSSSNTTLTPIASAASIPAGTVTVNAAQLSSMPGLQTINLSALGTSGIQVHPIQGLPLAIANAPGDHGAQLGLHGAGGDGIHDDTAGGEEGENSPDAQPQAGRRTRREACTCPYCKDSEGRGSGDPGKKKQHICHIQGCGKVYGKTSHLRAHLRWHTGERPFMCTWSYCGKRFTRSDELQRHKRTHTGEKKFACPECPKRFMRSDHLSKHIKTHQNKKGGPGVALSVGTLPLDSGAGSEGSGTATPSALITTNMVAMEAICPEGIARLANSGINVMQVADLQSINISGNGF
In short: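 Liver-derived HepG2 cells, cis-element reporter library, 24 h treatment; RNA isolated, cDNA amplified with reporter-specific primers, FAM-labeled fragments sized on capillary analyzer. DMSO baseline, bidirectional curve fit.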

[6] = ATG_SREBP_CIS: Attagene CIS-FACTORIAL HepG2 Assay for human Sterol Regulatory Element Binding (SREBP) (AID 2282962); conditions: HepG2 Attagene cis-factorial SREBP reporter, mRNA; actives raise or lower the signal
In short: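 mRNA induction of transfected cis-promoter reporters in HepG2 cells, 24 h post-dose. Detection: RT-PCR with 6-FAM-labelled products, HpaI digest, capillary electrophoresis. DMSO served as negative control and baseline.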

[7] = molecular target: Signal transducer and activator of transcription 3 (Homo sapiens) (UniProt P40763); assay: ATG_STAT3_CIS: Attagene CIS-FACTORIAL HepG2 Assay for human Signal Transducer and Activator of Transcription 3 (STAT3) (AID 2282963); conditions: HepG2, Attagene cis-factorial STAT3 reporter transcription; actives raise or lower the signal
Sequence of Signal transducer and activator of transcription 3 (Homo sapiens) (P40763 whole entry, looked up): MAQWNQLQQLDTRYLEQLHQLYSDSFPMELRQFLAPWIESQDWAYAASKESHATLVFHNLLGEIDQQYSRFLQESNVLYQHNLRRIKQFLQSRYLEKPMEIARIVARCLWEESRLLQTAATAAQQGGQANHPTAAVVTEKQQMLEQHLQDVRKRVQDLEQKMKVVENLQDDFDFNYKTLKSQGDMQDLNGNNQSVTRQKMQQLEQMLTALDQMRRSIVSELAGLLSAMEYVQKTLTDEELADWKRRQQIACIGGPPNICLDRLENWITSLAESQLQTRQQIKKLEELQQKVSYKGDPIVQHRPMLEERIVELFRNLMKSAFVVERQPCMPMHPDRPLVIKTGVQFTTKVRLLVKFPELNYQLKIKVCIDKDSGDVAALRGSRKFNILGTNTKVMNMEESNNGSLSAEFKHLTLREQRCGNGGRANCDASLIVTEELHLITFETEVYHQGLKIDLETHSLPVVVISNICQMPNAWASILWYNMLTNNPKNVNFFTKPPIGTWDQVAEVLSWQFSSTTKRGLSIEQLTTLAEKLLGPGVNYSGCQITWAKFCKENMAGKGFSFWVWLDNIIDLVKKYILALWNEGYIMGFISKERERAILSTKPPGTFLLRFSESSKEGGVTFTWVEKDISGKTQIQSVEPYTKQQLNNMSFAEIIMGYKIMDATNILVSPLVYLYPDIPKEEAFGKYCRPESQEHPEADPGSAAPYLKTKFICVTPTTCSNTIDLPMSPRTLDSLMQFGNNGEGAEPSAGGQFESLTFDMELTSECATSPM
In short: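 Values derive from bidirectional fits relative to DMSO of reporter mRNA levels, measured by RT-PCR with capillary electrophoresis, in HepG2 cells carrying transiently transfected cis-regulated reporter units and exposed 24 h.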

[8] = ATG_TA_CIS: Attagene CIS-FACTORIAL HepG2 Assay for human TA Basal Promoter (AID 2282964); conditions: HepG2 Attagene CIS-factorial TA basal promoter reporter; actives raise or lower the signal
In short: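 HepG2 cells transiently transfected with multiple reporter units under cis promoter elements, reporting endogenous transcription factor activity; this endpoint tracks the TA basal promoter as background control. Reporter mRNA after 24 h dosing measured by RT-PCR/capillary electrophoresis; bidirectional fits versus DMSO.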

[9] = ATG_TCF_b_cat_CIS: Attagene CIS-FACTORIAL HepG2 Assay for human T-Cell-Factor with beta-catenin (TCF/b-cat) (AID 2282965); conditions: HepG2 TCF/beta-catenin cis-reporter transcription, actives raise or lower the signal
In short: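 Cells of the HepG2 line carry transiently transfected reporter units whose promoters respond to endogenous factors. Twenty-four hours post-dosing, reporter mRNA induction is measured by fluorescent RT-PCR and capillary electrophoresis, with DMSO as baseline.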

[10] = ATG_TAL_CIS: Attagene CIS-FACTORIAL HepG2 Assay for human TAL Basal Promoter (AID 2282966); conditions: HepG2 Attagene cis-factorial TAL promoter reporter; actives raise or lower the signal;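 note: background control endpoint measuring basal TAL promoter reporter mRNA not a specific factor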
In short: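 HepG2 cells transiently transfected with multiplexed cis-promoter reporter units, dosed 24 h. Reporter mRNA quantified by RT-PCR, 6-FAM labelling, HpaI digestion and capillary electrophoresis; TAL basal promoter serves as background control, fitted bidirectionally versus DMSO.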

[11] = ATG_VDRE_CIS: Attagene CIS-FACTORIAL HepG2 Assay for human Vitamin D Receptor Element (VDRE) (AID 2282968); conditions: HepG2 VDRE cis-reporter transcription, actives raise or lower the signal
In short: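 Cell-based multiplexed reporter format in human liver HepG2 cells, 24 h post-dose. Fluorescence from capillary electrophoresis of reporter cDNA gives the signal, with DMSO as negative control and baseline.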

[12] = molecular target: Nuclear receptor subfamily 1 group I member 3 (Homo sapiens) (UniProt Q14994); assay: ATG_CAR_TRANS: Attagene TRANS-FACTORIAL HepG2 Assay for human Constitutive Androstane Receptor (CAR) (AID 2282969; active = hit-call score of the fitted dose curve at least 0.9, where 1 is the maximum;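 note: activators raise reporter mRNA above DMSO so AC50 marks induction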); conditions: HepG2 Attagene TRANS-FACTORIAL CAR reporter
Sequence of Nuclear receptor subfamily 1 group I member 3 (Homo sapiens) (Q14994 whole entry, looked up, the tested form may be a part): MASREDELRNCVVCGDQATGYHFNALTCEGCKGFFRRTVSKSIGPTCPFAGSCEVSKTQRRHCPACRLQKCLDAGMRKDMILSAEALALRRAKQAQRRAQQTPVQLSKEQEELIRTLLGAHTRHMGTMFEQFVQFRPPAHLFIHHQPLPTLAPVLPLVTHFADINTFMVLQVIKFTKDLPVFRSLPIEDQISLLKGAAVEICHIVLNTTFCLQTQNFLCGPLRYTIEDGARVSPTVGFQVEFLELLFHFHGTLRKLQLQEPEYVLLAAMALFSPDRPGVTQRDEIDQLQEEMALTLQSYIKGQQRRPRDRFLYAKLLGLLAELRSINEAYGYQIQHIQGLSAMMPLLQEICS
In short: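 HepG2 cells transiently transfected with GAL4-UAS reporter units; TRANS format reads activity of exogenous chimeric NR-Gal4 protein. After 24 h dosing, reporter mRNA quantified by RT-PCR, 6-FAM labelling and capillary electrophoresis; gain of signal fitted against DMSO.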

[13] = molecular target: X-box-binding protein 1 (Homo sapiens) (UniProt P17861); assay: ATG_Xbp1_CIS: Attagene CIS-FACTORIAL HepG2 Assay for human X-box Binding Protein 1 (XBP1) (AID 2282972); conditions: HepG2 XBP1 cis-element reporter, Attagene multiplex; actives raise or lower the signal
Sequence of X-box-binding protein 1 (Homo sapiens) (P17861 whole entry, looked up, the tested form may be a part): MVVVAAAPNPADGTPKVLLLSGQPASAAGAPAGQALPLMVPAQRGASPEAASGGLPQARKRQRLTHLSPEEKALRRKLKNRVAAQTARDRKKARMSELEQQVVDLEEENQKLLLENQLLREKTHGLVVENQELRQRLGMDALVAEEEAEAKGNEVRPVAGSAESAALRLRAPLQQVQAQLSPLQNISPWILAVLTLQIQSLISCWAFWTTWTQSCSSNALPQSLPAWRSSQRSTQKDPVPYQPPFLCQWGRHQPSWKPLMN
In short: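 Fluorescence-labelled cDNA fragments from reporter transcripts, separated by capillary electrophoresis, give the signal. Source: HepG2 cells transfected with promoter-driven reporter units, harvested 24 h post-dose. DMSO served as reference for bidirectional curve fitting.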

[14] = ATG_M_19_TRANS: Attagene TRANS-FACTORIAL HepG2 Assay for M19 Transcription Factor (Internal Marker) (AID 2282974; active = hit-call score of the fitted dose curve at least 0.9, where 1 is the maximum); conditions: HepG2 Attagene TRANS-FACTORIAL M19 internal marker reporter
In short: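 Transfected HepG2 (GAL4-UAS MRTUs), 24 h compound, TriZol RNA, DNase-treated RT, reporter PCR, FAM label, HpaI digest, CE fluorescence; gain vs DMSO.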

[15] = ATG_GAL4_TRANS: Attagene TRANS-FACTORIAL HepG2 Assay for GAL4 (Internal Marker) (AID 2282976; active = hit-call score of the fitted dose curve at least 0.9, where 1 is the maximum); conditions: HepG2 Attagene TRANS GAL4 internal marker reporter
In short: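 Background-control readout: GAL4-UAS reporter transcript in transiently transfected HepG2 cells after 24 h compound exposure. Measured by RT-PCR, 6-FAM primer extension, HpaI digest and capillary electrophoresis; gain-of-signal fit versus DMSO.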

[16] = molecular target: Estrogen-related receptor gamma (Homo sapiens) (UniProt P62508); assay: ATG_ERRg_TRANS: Attagene TRANS-FACTORIAL HepG2 Assay for human Estrogen-Related Receptor gamma (ERRg) (AID 2282977; active = hit-call score of the fitted dose curve at least 0.9, where 1 is the maximum;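 note: hits increase reporter signal over DMSO so potencies reflect activators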); conditions: HepG2 Attagene TRANS reporter, ERRg transactivation
Sequence of Estrogen-related receptor gamma (Homo sapiens) (P62508 whole entry, looked up, the tested form may be a part): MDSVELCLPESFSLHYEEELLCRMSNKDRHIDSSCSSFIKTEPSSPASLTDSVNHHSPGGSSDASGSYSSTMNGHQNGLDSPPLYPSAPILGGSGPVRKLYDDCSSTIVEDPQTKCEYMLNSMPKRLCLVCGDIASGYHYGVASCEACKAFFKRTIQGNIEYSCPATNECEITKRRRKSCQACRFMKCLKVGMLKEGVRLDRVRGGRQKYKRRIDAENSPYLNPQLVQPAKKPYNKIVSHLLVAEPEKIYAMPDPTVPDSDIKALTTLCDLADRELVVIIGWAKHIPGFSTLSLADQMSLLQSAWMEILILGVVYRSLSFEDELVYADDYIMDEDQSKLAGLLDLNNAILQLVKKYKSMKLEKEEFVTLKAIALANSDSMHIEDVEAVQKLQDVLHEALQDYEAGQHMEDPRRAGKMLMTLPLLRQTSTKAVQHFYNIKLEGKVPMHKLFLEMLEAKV
In short: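 Transient HepG2 transfectants, 24 h compound exposure, GAL4-UAS reporter mRNA by RT-PCR/6-FAM labelling/capillary electrophoresis; positive direction vs DMSO.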

[17] = ATG_TGFb_CIS: Attagene CIS-FACTORIAL HepG2 Assay for human Transforming Growth Factor (TGF) (AID 2282967); conditions: HepG2 Attagene CIS TGFb reporter, mRNA transcription; actives raise or lower the signal
In short: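 HepG2 cells transiently transfected with cis-promoter-driven multiple reporter units measure endogenous TF activity; reporter mRNA quantified at 24 h by RT-PCR, FAM labeling, HpaI digestion and capillary electrophoresis. Bidirectional fit vs DMSO.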

[18] = molecular target: Estrogen receptor (Homo sapiens) (UniProt P03372); assay: ATG_ERa_TRANS: Attagene TRANS-FACTORIAL HepG2 Assay for human Estrogen Receptor alpha (ERa) (AID 2282970; active = hit-call score of the fitted dose curve at least 0.9, where 1 is the maximum); conditions: HepG2 Attagene TRANS ERa GAL4 reporter, mRNA
Sequence of Estrogen receptor (Homo sapiens) (P03372 whole entry, looked up, the tested form may be a part): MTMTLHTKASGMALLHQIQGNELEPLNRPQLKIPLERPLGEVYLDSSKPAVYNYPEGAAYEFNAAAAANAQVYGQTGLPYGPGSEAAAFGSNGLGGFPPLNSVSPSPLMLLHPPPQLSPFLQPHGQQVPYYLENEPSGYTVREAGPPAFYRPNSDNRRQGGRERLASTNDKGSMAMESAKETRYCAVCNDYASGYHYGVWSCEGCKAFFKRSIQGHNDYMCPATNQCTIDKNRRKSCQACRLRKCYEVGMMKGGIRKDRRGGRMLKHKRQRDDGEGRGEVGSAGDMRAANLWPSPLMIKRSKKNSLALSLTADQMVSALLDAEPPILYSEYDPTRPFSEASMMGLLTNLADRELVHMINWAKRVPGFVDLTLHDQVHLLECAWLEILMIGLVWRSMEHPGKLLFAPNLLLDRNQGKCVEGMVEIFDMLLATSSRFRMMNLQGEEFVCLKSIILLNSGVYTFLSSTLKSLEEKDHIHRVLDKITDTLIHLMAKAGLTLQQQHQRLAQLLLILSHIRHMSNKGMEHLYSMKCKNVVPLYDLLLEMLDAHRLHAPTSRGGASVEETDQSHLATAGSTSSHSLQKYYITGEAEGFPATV
In short: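 HepG2 cells transiently transfected with multiplexed GAL4-UAS reporter units read out chimeric NR-Gal4 activity. After 24 h compound exposure, reporter mRNA was quantified by RT-PCR, 6-FAM labeling, HpaI digestion and capillary electrophoresis, relative to DMSO.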

[19] = molecular target: Steroid hormone receptor ERR1 (Homo sapiens) (UniProt P11474); assay: ATG_ERRa_TRANS: Attagene TRANS-FACTORIAL HepG2 Assay for human Estrogen-Related Receptor alpha (ERRa) (AID 2282971; active = hit-call score of the fitted dose curve at least 0.9, where 1 is the maximum); conditions: HepG2 Attagene TRANS reporter, ERRa transactivation
Sequence of Steroid hormone receptor ERR1 (Homo sapiens) (P11474 whole entry, looked up, the tested form may be a part): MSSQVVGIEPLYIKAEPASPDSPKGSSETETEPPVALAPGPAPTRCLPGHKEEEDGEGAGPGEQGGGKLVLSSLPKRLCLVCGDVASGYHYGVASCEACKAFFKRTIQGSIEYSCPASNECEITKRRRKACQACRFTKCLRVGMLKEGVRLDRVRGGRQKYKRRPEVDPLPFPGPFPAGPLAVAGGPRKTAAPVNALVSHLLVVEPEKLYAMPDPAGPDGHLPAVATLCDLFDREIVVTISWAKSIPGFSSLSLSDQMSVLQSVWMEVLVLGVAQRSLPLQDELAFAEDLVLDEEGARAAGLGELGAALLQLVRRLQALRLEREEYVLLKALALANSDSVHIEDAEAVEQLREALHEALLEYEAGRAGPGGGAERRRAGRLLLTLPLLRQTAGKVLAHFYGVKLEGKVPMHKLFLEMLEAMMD
In short: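 HepG2 cells transiently transfected with GAL4-UAS reporter units and chimeric NR-Gal4 constructs; after 24 hour compound incubation, reporter mRNA quantified by RT-PCR, fluorescent labelling and capillary electrophoresis, gain of signal versus DMSO.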

[20] = molecular target: Glucocorticoid receptor (Homo sapiens) (UniProt P04150); assay: ATG_GR_TRANS: Attagene TRANS-FACTORIAL HepG2 Assay for human Glucocorticoid Receptor (GR) (AID 2282978; active = hit-call score of the fitted dose curve at least 0.9, where 1 is the maximum;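 note: activators score as hits since higher reporter transcript over DMSO is fitted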); conditions: HepG2 Attagene TRANS GR reporter, mRNA transcription
Sequence of Glucocorticoid receptor (Homo sapiens) (P04150 whole entry, looked up): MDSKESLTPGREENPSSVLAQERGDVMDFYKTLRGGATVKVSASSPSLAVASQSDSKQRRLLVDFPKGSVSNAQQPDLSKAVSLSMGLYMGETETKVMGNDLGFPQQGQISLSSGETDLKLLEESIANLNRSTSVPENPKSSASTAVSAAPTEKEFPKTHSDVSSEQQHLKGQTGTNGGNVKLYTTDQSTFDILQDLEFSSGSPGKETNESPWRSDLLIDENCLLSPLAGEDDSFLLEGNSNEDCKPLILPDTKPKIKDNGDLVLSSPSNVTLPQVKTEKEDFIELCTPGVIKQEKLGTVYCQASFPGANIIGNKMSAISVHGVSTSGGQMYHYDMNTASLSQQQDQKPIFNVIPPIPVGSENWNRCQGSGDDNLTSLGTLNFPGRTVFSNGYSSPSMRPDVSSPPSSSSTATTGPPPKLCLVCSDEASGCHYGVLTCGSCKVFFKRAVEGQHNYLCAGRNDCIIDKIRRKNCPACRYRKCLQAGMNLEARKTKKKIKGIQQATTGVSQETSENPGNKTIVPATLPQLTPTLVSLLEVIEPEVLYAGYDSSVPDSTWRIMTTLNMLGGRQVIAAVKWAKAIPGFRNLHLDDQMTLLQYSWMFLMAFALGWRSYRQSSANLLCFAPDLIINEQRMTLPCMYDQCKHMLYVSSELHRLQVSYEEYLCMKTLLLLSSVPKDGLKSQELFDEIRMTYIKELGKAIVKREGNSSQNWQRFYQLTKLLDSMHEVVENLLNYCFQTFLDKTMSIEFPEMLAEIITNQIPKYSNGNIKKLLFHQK
In short: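 After 24 h incubation with test chemical, transfected HepG2 cells were lysed for RNA; reporter cDNA was amplified, FAM-labelled, HpaI-digested and sized on a capillary analyser. Signal gain relative to DMSO was scored.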

Measured: AC50

Clc1nc(Cl)c(Cl)c(Cl)c1Cl
not listed: [17] | [18] | [19] | [20]
inactive: all other assays above

CCOc1cccc(-n2cc(C(=O)N3CCN(c4cc(C(=O)O)c5ccccc5c4)CC3)nc2-c2ccc(C)cc2)c1
active: [1] 41.4 µM | [2] 28.3 µM | [3] 26.1 µM | [6] 3.92 µM | [9] 22.3 µM | [17] 151 µM | [11] 27.2 µM
not listed: [12] | [16] | [18] | [19] | [20]
inactive: all other assays above

O=C1OC(=O)C2C3C=CC(C3)C12 (stereo not drawn)
not listed: [12] | [15] | [16] | [17] | [18] | [19] | [20]
inactive: all other assays above

Cc1ccc(N)cc1O
not listed: [14] | [15] | [16] | [17] | [19] | [20]
inactive: all other assays above

CN(C)c1ccc(Cc2ccc(N(C)C)cc2)cc1
active: [1] 26.6 µM | [2] 36.7 µM | [5] 100 µM | [6] 43.4 µM | [11] 25.8 µM
not listed: [12] | [14] | [15] | [17] | [18] | [20]
inactive: all other assays above

CC(=O)c1ccc2c(c1)[C@H](NC(=O)c1ccc(F)cc1)[C@@H](O)C(C)(C)O2
active: [1] 12.4 µM | [2] 1.87 µM
not listed: [14] | [16] | [18] | [19] | [20]
inactive: all other assays above

COc1ccc(-n2nc(C(F)F)cc2-c2ccc(S(C)=O)cc2)cc1 (stereo not drawn)
active: [1] 26.6 µM | [6] 126 µM
not listed: [12] | [15] | [16] | [17] | [19]
inactive: all other assays above

COc1cccc(-c2ccc(/C=C\CN3CCCCCC3)cc2Cl)c1
active: [1] 3.67 µM | [6] 20.5 µM | [11] 6.94 µM
not listed: [15] | [17] | [19] | [20]
inactive: all other assays above
